Pf growth 48h = inhibits P. falciparum growth in the first generation, 48 h; P. falciparum luciferase growth in erythrocytes, 48 h; Potency, µM (series often up to 28.7 µM), for inactives: top-dose activity change, negative = inhibition, hits mostly inhibitors; 310,000 tested, 5.9% active; AID 504832; note: % is set by controls: 0 for no effect and ±100 for the full control effect
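Luminescence readout; reporter = integrated firefly luciferase in P. falciparum. RBC culture at 2% hematocrit, 0.1% parasitemia final, 37 C/5% CO2; decreased signal taken as growth inhibition.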
AmpC detergent = blocks E. coli AmpC beta-lactamase in detergent assay | 370,000 tested, 0.041% active | Potency, µM (series often up to 114 µM), for the others: top-dose activity change, negative = inhibition, hits mostly inhibitors | AmpC hydrolysis of nitrocefin, absorbance 480 nm, 0.01% Triton;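 note: 0% = no-compound wells and -100% = no-enzyme wells; nearly all actives have a fitted effect of over 25% in size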
Target sequence (P00811 whole entry, looked up): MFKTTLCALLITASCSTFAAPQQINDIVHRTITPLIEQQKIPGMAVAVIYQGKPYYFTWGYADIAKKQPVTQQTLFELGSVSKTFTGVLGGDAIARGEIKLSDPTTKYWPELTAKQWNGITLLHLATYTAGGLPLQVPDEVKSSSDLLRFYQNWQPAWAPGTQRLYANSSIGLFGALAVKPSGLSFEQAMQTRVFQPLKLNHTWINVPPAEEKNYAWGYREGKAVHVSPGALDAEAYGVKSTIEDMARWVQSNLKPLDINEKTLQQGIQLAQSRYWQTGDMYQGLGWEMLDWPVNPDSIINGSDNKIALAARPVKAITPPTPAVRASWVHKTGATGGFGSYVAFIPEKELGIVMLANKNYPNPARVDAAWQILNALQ
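AmpC (5.3 nM in the dispensed reagent) in 20 mM phosphate pH 7.0 with 0.01% (detergent screen) or 0.0001% Triton X-100 was preincubated with compounds for 15 min at room temperature. Nitrocefin was then added from an 800 uM solution, and hydrolysis was followed at 480 nm.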
Sm TGR block = S. mansoni TGR enzyme inhibition; Q962Y6; purified TGR, DTNB reduction, TNB absorbance 405 nm; Potency, µM (doses to about 114 µM), for inactives: top-dose activity change, negative = inhibition, hits mostly inhibitors; 360,000 tested, 3% active; AID 485364; note: % is set by controls: 0 for no effect and ±100 for the full control effect; nearly all actives have a fitted effect of over 60% in size
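Kinetic colorimetric format: TGR-catalysed, NADPH-driven DTNB reduction monitored via TNB absorbance. Enzyme dispensed at 20 nM; compound exposure 15 min at room temperature before reaction start.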
AmpC no deterg = AmpC beta-lactamase inhibition without detergent. AID 485341. Potency, µM (top dose mostly 57.1 µM), for inactives: top-dose activity change, negative = inhibition, most hits filed as inhibitors. AmpC nitrocefin hydrolysis, absorbance 480 nm, 0.0001% Triton. 330,000 tested, 0.52% active. P00811;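 note: plate controls were no compound for no effect and no enzyme for full effect; nearly all actives have a fitted effect of over 20% in size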
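20 mM phosphate pH 7.0 + 0.01% (detergent screen) or 0.0001% Triton X-100; 5.3 nM AmpC reagent; cpd preinc 15 min RT; nitrocefin (800 uM stock) to start; A480 q20 s × 4 min; Activity was normalised to no-enzyme and no-compound control wells.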
Pf growth 96h = inhibits malaria parasite growth, 96 h | AID 504834 | P. falciparum luciferase reporter growth, 96 h | Potency, µM (doses to about 28.7 µM), for the others: at the top dose activity change, negative = inhibition, hits mostly inhibitors | 320,000 tested, 6.9% active; note: % is set by controls: 0 for no effect and ±100 for the full control effect
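Infected RBCs, 2% Hct / 0.05% parasitemia final; luciferase-reporter P. falciparum; cpd 96 h, 37 C, 5% CO2; luciferase detection reagent; luminescence.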
SARS PLP yeast = SARS-CoV PLP inhibition in yeast. 330,000 tested, 0.19% active. S. cerevisiae expressing SARS-CoV PLpro, growth rescue. Potency, µM (titrated, usually from 32.9 µM), inactives show top-dose activity, positive = growth rescue, usual class: activators; calls by dose curve; note: 0% is about no effect; nearly all actives have a fitted effect of over 55% in size
* marks the source's active call; other numbers are inactive results; ? = inconclusive; nt = not tested or not shown; [ ] = remark or other dose. A selection: hits, their analogues and other compounds. The true share with any hit is near 12%. Unless noted, calls come from the whole dose curve; as a rule, active = well fitted curve in the direction sought with a large enough effect; inconclusive = small, poorly fitted or top-dose-only effect, or another doubt; inactive = no such curve, though single readings can be large; an effect the other way counts as inactive or inconclusive. Potency is the fitted concentration of half-maximal effect.

SMILES	Pf growth 48h	AmpC detergent	Sm TGR block	AmpC no deterg	Pf growth 96h	SARS PLP yeast
Cc1ccc2c(Cl)cc(Cl)c(OCC(=O)NC(=O)NCc3ccco3)c2n1	2.3µM*	?	0%	20%	?	-5%
Cc1csc2nc(COC(=O)CNC(=O)c3ccccc3Cl)cc(=O)n12	nt	-5%	-1%	nt	nt	nt
COc1ccc(C(=O)Nc2nnc(Cc3ccc(OC)c(OC)c3)s2)c(OC)c1	2.3µM*	-4%	-19%	89%	151%	-5%
COc1ccc(-n2ncc3c(=O)n(CC(=O)NC(C)C)cnc32)cc1	0%	3%	-22%	-5%	7.4µM*	-2%
CC(=O)Nc1cccc(NC(=O)c2ccc3c(c2)CCN3S(=O)(=O)c2ccccc2)c1	?	?	-1%	33%	?	-6%
COc1cccc(CN2CCCC(C(=O)c3ccc4c(c3)OCO4)C2)c1O (centres undefined)	?	6%	-1%	-7%	-17%	-2%
COc1ccc(C(c2nnnn2CC2CCCO2)N2CCN(c3ccc(F)cc3)CC2)cc1 (centres undefined)	?	?	-24%	67%	8.3µM*	1%
Cc1cc(C)n(C(C)CC(=O)Nc2ccc(C)c(N(C)C)c2)n1 (centres undefined)	nt	25%	-1%	nt	nt	nt
O=C(Nc1c(C(=O)N2CCN(c3ccccc3)CC2)oc2ccccc12)c1ccc(Br)o1	nt	26%	-2%	nt	nt	nt
Cc1ccc(-c2cc(C(F)F)n3ncc(C(=O)N4CCC5(CC4)OCCO5)c3n2)cc1	nt	-7%	-1%	123%	?	5%
Cc1cc(=O)oc2c3c(cc(OCC(=O)Nc4cccnc4)c12)OC(C)(C)CC3	-24%	?	0%	-26%	1.3µM*	-4%
COc1ccc(-n2ncc3c(=O)n(CC(=O)Nc4ccc5c(c4)OCCO5)cnc32)cc1	17%	-5%	-6%	0%	4.7µM*	0%
COc1ccc(Cl)cc1NC(=O)Cn1c(=O)n(Cc2nc(C)no2)c(=O)c2ccccc21	nt	-1%	7%	nt	nt	nt
COc1cc2c(cc1OC)C(c1ccccc1O)NCC2 (centres undefined)	?	2%	-21%	-14%	?	-3%
COc1cc(O)c(C(C)=O)c(CC(=O)O)c1	33%	3%	?	-42%	?	2%
COc1ccc(C(=O)NCC(=O)OCC(=O)Nc2ccc(C)c(S(=O)(=O)N(C)C)c2)cc1OC	-13%	-2%	?	-51%	-13%	0%
CN1CCC(OC(=O)COc2ccccc2)CC1	9%	-15%	5%	14%	12µM*	1%
COc1ccc(-c2nn(-c3ccccc3)cc2C(=O)Nc2cccc(C(=O)O)c2)cc1[N+](=O)[O-]	24%	-3%	1%	3.5µM*	23%	28%
Cc1oc2ncnc(N3CCOCC3)c2c1C(=O)Nc1ccc(Br)cc1F	nt	3%	-9%	nt	nt	nt
COc1cccc(/C=C(\C#N)c2nc3ccc(C)cc3[nH]2)c1	nt	-1%	4%	nt	nt	nt
NCCCCCc1nnc(SCc2ccc(F)cc2)o1	nt	-2%	-3%	nt	nt	nt
COc1cc2c(cc1OC)C(C(=O)Nc1ccc3c(c1)OCCO3)C(c1cccnc1)N(C)C2=O (centres undefined)	7.4µM*	4%	3%	95%	?	-4%
O=C(Nc1cccc2ccccc12)c1nn(C23CC4CC(CC(C4)C2)C3)cc1[N+](=O)[O-]	?	?	8%	-21%	0.93µM*	-1%
Fc1ccc(CSc2ccc3nnc(-c4ccccn4)n3n2)cc1	3.7µM*	3%	4%	58%	3.3µM*	-1%
CC(=O)c1cccc(NC(=O)c2ccc3c(c2)CCN3S(=O)(=O)c2ccccc2)c1	?	-2%	-17%	-39%	12µM*	-4%
SMILES	Pf growth 48h	AmpC detergent	Sm TGR block	AmpC no deterg	Pf growth 96h	SARS PLP yeast
COc1ccc(Cn2nnnc2C(C(C)C)N2CCN(c3ccccc3OC)CC2)cc1 (centres undefined)	4.7µM*	-3%	8%	38%	15%	-2%
N#Cc1ccc(Oc2ccc(-c3nc4ccccc4nc3-c3ccccc3)cc2)cc1C#N	-25%	-1%	16%	-26%	3.7µM*	21%
CCCn1c(NC(=S)Nc2ccccc2)nc2ccccc21	?	?	-12%	-32%	42%	?
CCOP(=S)(OCC)SCC(=O)NC(C)(CC)C(=O)O (centres undefined)	nt	?	7%	-15%	7.4µM*	-1%
Cc1ccc(CCNC(=O)CN(c2ccc(C(C)C)cc2)S(=O)(=O)c2c(C)nn(C)c2C)cc1	nt	12%	-9%	nt	nt	nt
O=C(COC(=O)c1ccc(S(=O)(=O)N2CCCCC2)cc1)NCc1ccccc1	nt	nt	nt	-21%	nt	-27%
COc1ccc(Sc2ccc(/C=C3\C(=O)NN(c4ccccc4)C3=O)o2)cc1	-9%	?	-26%	-46%	13%	0%
O=C(Cc1ccccc1)NNC(=O)Nc1cccc(Cl)c1	13%	-13%	4%	-11%	0%	1%
CCC(C)NCCOc1cc(C)cc(C)c1C (centres undefined)	-12%	2%	nt	-10%	-15%	0%
CC1C(=O)Nc2ccc(S(=O)(=O)N3CCCCC3)cc2NC1=O (centres undefined)	nt	-1%	-6%	nt	nt	nt
Cc1ccc(-c2nc(CS(=O)CC(=O)N3CCN(c4ccccc4)CC3)c(C)o2)cc1 (centres undefined)	-7%	7%	-15%	149%	0%	2%
COc1ccc(C(CCNCc2ccc(OC(C)C)cc2)c2ccccc2OC)cc1 (centres undefined)	12µM*	-4%	-2%	11%	12µM*	-4%
COCCN1C=C(C(=O)OC)C(c2cc(Br)c(OC)c(OC)c2)C(C(=O)OC)=C1	3.3µM*	-6%	1%	150%	4%	0%
CCCNC(=O)c1noc2c1CCc1cc(OC)ccc1-2	432%	3%	-14%	-46%	-25%	-3%
C/C(CCN1CCc2nc(-c3ccccc3)c(-c3ccccc3)cc2C1)=N\O[C@@H](C)c1cc(-c2c(C)cc(C)cc2C)no1	?	-1%	-3%	-4%	13µM*	3%
COc1ccccc1CC(=O)NCC1CCCO1 (centres undefined)	8%	-4%	-6%	nt	16%	nt
C[n+]1cn(CC(O)COCc2ccccc2)c2ccccc21 (centres undefined)	?	-9%	4%	-5%	4.7µM*	-5%
CCNc1nc(Oc2ccc(=O)n(-c3ccccc3)n2)nc(N(C)C)n1	-14%	19%	6%	22%	2.6µM*	-3%
Cc1ccc(CSc2ccc3nnc(-c4ccccn4)n3n2)cc1	2.9µM*	0%	-3%	34%	10µM*	14%

Screening results from PubChem.
